According to PubChem BioAssay (NCI):
This is part of a sample that, as a whole, favours compounds with a hit. Of some 83,000 tested, about 20% had one in any assay.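 Results are percent growth after 48 hours of single-concentration exposure. 100 means growth as in untreated cells, lower positive values show inhibition; negative values down to -100 show cell death.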 The source made the active and inactive calls. How the source made its calls: active means growth percent below 10; inactive means the rest.

Experiments:
Experiment in all cases: NCI-60 one-dose screen, 48 h (100 = growth as untreated, 0 = no growth, -100 = all killed)
Settings in all cases: 10 µM unless noted
T-47D breast = test system: T-47D breast
BT-549 breast = test system: BT-549 breast
MDA-MB-435 melanoma = test system: MDA-MB-435 melanoma
SW-620 colon = test system: SW-620 colon
MCF7 breast = test system: MCF7 breast
HCT-116 colon = test system: HCT-116 colon
HCC-2998 colon = test system: HCC-2998 colon
KM12 colon = test system: KM12 colon

Measured: growth

CCOC(=O)/C=C1\S/C(=N\Nc2cc(=O)[nH]c3ccc(Cl)cc23)N(c2ccccc2)C1=O
inactive: T-47D breast 66.8% | BT-549 breast 93.7% | MDA-MB-435 melanoma 96.3% | SW-620 colon 77.3% | MCF7 breast 34.3% | HCT-116 colon 38.9% | HCC-2998 colon 105% | KM12 colon 98.5%

O=C(Cn1cc(CN2C(=O)c3ccccc3S2(=O)=O)nn1)Nc1nc2ccccc2s1
inactive: T-47D breast 88.1% | BT-549 breast 97.9% | MDA-MB-435 melanoma 112% | SW-620 colon 105% | MCF7 breast 91.1% | HCT-116 colon 88% | HCC-2998 colon 113% | KM12 colon 103%

CCCCCCNC(=O)Oc1ccc(/C(=C(/C)Cc2ccc(OC)cc2)c2ccc(OCCCN(C)C)cc2)cc1
inactive: T-47D breast 18.9% | BT-549 breast 79% | MDA-MB-435 melanoma 19.5% | HCC-2998 colon 35.2% | KM12 colon 35.6%
active: SW-620 colon -21.8% | MCF7 breast 8.65% | HCT-116 colon -52.2%

Cc1ccc(NC(=S)NNC(=S)NNc2ccccc2)cc1C
inactive: T-47D breast 98.1% | BT-549 breast 120% | MDA-MB-435 melanoma 110% | SW-620 colon 106% | MCF7 breast 98.9% | HCT-116 colon 116% | HCC-2998 colon 123% | KM12 colon 90.8%

C=C(C)[C@@H]1CC[C@]2(C(=O)OC)CC[C@]3(C)[C@H](CC[C@@H]4[C@@]5(C)C/C(=C/NC(N)=S)C(=O)C(C)(C)[C@@H]5CC[C@]43C)[C@@H]12
inactive: T-47D breast 60.9% | BT-549 breast 126% | MDA-MB-435 melanoma 93.7% | SW-620 colon 87.3% | MCF7 breast 80.7% | HCT-116 colon 74.4% | HCC-2998 colon 99.4% | KM12 colon 82.6%

COCCn1cc(-c2nc(-c3cc4cccnc4n3CCOC)cs2)c2cc(OC)ccc21
active: T-47D breast -10.5% | MCF7 breast 5.4%
inactive: BT-549 breast 57% | MDA-MB-435 melanoma 91.4% | SW-620 colon 49% | HCT-116 colon 43% | HCC-2998 colon 28% | KM12 colon 11.8%

CCOC(=O)c1cc2c(=O)oc3ccccc3c2oc1=O
inactive: T-47D breast 107% | BT-549 breast 99.4% | MDA-MB-435 melanoma 111% | SW-620 colon 105% | MCF7 breast 99.8% | HCT-116 colon 109% | HCC-2998 colon 102% | KM12 colon 110%

CCOc1ccc(NC(=O)CSc2oc(-c3ccccc3)nc2S(=O)(=O)c2ccc(F)cc2)cc1
inactive: T-47D breast 63.1% | BT-549 breast 96.5% | MDA-MB-435 melanoma 88.9% | SW-620 colon 89.6% | MCF7 breast 71.4% | HCT-116 colon 21.9% | HCC-2998 colon 85.3% | KM12 colon 84.9%

O=C(NCCCCNC(=O)OCc1ccc2c(Cl)cc(Cl)c(O)c2n1)OCc1ccc2c(Cl)cc(Cl)c(O)c2n1
active: MDA-MB-435 melanoma -48.7% | HCT-116 colon 7.49% | KM12 colon 6.41%
inactive: T-47D breast 61% | BT-549 breast 15.3% | SW-620 colon 19.5% | MCF7 breast 13.7% | HCC-2998 colon 18.5%

N#CC1=C(N)Oc2c(sc3c(Br)cccc23)C1c1ccc(F)cc1 (configuration not stated)
inactive: T-47D breast 50% | BT-549 breast 25.3% | SW-620 colon 32.2% | MCF7 breast 12.1% | HCT-116 colon 11.9% | HCC-2998 colon 23.5% | KM12 colon 23.1%
active: MDA-MB-435 melanoma -10.3%

CCS/C(Nc1ccccc1)=C(\C#N)C(=O)N/N=C/c1ccc(Cl)cc1Cl
inactive: T-47D breast 17.8% | BT-549 breast 45.4% | SW-620 colon 18.6% | MCF7 breast 19.3% | HCT-116 colon 17.5% | HCC-2998 colon 48.4% | KM12 colon 28%
active: MDA-MB-435 melanoma -34.5%

CC12CCC3c4ccccc4CCC3(CO1)C2 (configuration not stated)
inactive: T-47D breast 101% | BT-549 breast 121% | MDA-MB-435 melanoma 107% | SW-620 colon 106% | MCF7 breast 97.1% | HCT-116 colon 117% | HCC-2998 colon 94.2% | KM12 colon 110%

O=S(=O)(Nc1ccccc1)c1ccc(C2CC3(Cl)C(Cl)=C(Cl)C2(Cl)C3(Cl)Cl)cc1 (configuration not stated)
inactive: T-47D breast 29.4% | BT-549 breast 76.4% | MDA-MB-435 melanoma 23.6% | SW-620 colon 30.7% | MCF7 breast 23.2% | HCT-116 colon 17.6% | HCC-2998 colon 53.5% | KM12 colon 22.7%

O=C(CI)NC1Oc2ccccc2-c2oc(=O)c(-c3ccccc3)cc21 (configuration not stated)
active: T-47D breast -42.4% | BT-549 breast -55.7% | SW-620 colon -48.3% | MCF7 breast -53.3% | HCT-116 colon -37.5% | KM12 colon 2.37%
inactive: MDA-MB-435 melanoma 17.9% | HCC-2998 colon 78.2%

COC(=O)c1n[nH]c2ccc3nc(-c4cn[nH]c4C(F)(F)F)c4c(c3c12)CCCC4
inactive: T-47D breast 57% | BT-549 breast 35.5% | MDA-MB-435 melanoma 39.3% | SW-620 colon 28.3% | MCF7 breast 53% | HCT-116 colon 22.9% | HCC-2998 colon 15.7% | KM12 colon 26.8%

CC(=O)n1nc(C(=O)OC(C)C)c2cc(C)c(C)cc21
inactive: T-47D breast 88.7% | BT-549 breast 98.2% | MDA-MB-435 melanoma 98.6% | SW-620 colon 98.8% | MCF7 breast 90.8% | HCT-116 colon 83.8% | HCC-2998 colon 105% | KM12 colon 105%

COc1ccc(/C=C2\C(=O)N=C3N2NC(c2cc(Br)ccc2O)C=C(C)N3c2ccccc2)cc1 (configuration not stated)
inactive: T-47D breast 89.6% | BT-549 breast 88% | MDA-MB-435 melanoma 94.5% | SW-620 colon 104% | MCF7 breast 83.7% | HCT-116 colon 98.1% | HCC-2998 colon 87.1% | KM12 colon 102%

CCN1CC(=O)N(/N=C2\C(=O)Nc3ccccc32)C1=S
inactive: T-47D breast 73.6% | BT-549 breast 88.5% | MDA-MB-435 melanoma 98.2% | SW-620 colon 87% | MCF7 breast 84.1% | HCT-116 colon 94.9% | HCC-2998 colon 99.4% | KM12 colon 94.7%

COc1cc(/C=C/C(=O)c2cccc(Nc3nc(Nc4ccccc4)nc(Nc4ccccc4)n3)c2)cc(OC)c1OC
inactive: T-47D breast 42.2% | BT-549 breast 64.2% | MDA-MB-435 melanoma 68.8% | SW-620 colon 35.4% | MCF7 breast 22.9% | HCT-116 colon 15.1% | HCC-2998 colon 16.7% | KM12 colon 52.7%

CO/N=C(/C)c1ccc(NC(=O)CSc2nnc(-c3ccncc3)n2-c2ccccc2)cc1
inactive: T-47D breast 17.4% | MDA-MB-435 melanoma 47% | SW-620 colon 84.2% | MCF7 breast 42% | HCC-2998 colon 82.3% | KM12 colon 61.9%
active: BT-549 breast 6.99% | HCT-116 colon 4.38%

C=C1C(=O)O[C@H]2[C@H]1CC/C(COC(=O)CCSCCC(=O)OC/C1=C/CC[C@@]3(C)O[C@H]3[C@H]3OC(=O)C(=C)[C@@H]3CC1)=C\CC[C@@]1(C)O[C@@H]21
active: BT-549 breast -9.47% | MDA-MB-435 melanoma 8.02% | SW-620 colon -23.5% | MCF7 breast 9.43% | HCT-116 colon -60.2% | HCC-2998 colon -1.54%
inactive: T-47D breast 19.1% | KM12 colon 34.3%

CC1Cc2c(Cl)ncnc2N(C)c2ccc(F)cc21 (configuration not stated)
inactive: T-47D breast 92.5% | BT-549 breast 108% | MDA-MB-435 melanoma 102% | SW-620 colon 106% | MCF7 breast 97.9% | HCT-116 colon 87.5% | HCC-2998 colon 103% | KM12 colon 99.9%

COC1=CC(c2ccc[nH]2)=N/C1=C\c1[nH]c(C)c(C(=O)OCc2ccccc2)c1C
active: T-47D breast -73.4% | BT-549 breast -13.8% | MDA-MB-435 melanoma -69.7% | SW-620 colon -25.5% | MCF7 breast -76.3% | HCT-116 colon -75.4% | HCC-2998 colon -54.5% | KM12 colon -71.3%

O=C(O)[C@@H]1c2ccccc2-c2ccccc2[C@H]1C(=O)O
inactive: T-47D breast 102% | BT-549 breast 114% | MDA-MB-435 melanoma 100% | SW-620 colon 101% | MCF7 breast 94.6% | HCT-116 colon 92.6% | HCC-2998 colon 100% | KM12 colon 105%

COc1cc2oc(-c3cccc(NC(=O)c4cccc(Br)c4)c3)cc(=O)c2c(OC)c1OC
inactive: T-47D breast 27.7% | BT-549 breast 50.2% | MDA-MB-435 melanoma 57.4% | SW-620 colon 65.1% | MCF7 breast 54.8% | HCT-116 colon 40.2% | HCC-2998 colon 57.8% | KM12 colon 40.4%

CN[C@]12CC3(C=CC(=O)C=C3)O[C@@]1(Cc1ccc(OC)cc1)N(C)C(=O)N2
active: MDA-MB-435 melanoma 1.71% | HCT-116 colon -35.2% | KM12 colon 9.7%
inactive: T-47D breast 16.6% | BT-549 breast 41.5% | SW-620 colon 11.1% | MCF7 breast 23.3% | HCC-2998 colon 32.7%

CCn1c(=S)sc2c(Nc3ccc(F)cc3)nc(-c3cccnc3)nc21
inactive: T-47D breast 30.5% | BT-549 breast 54.2% | MDA-MB-435 melanoma 81.1% | SW-620 colon 90.6% | MCF7 breast 73.1% | HCT-116 colon 21.4% | HCC-2998 colon 86.1% | KM12 colon 69.7%

CCCCCCC1(C)NCCO1 (configuration not stated)
inactive: T-47D breast 108% | BT-549 breast 103% | MDA-MB-435 melanoma 109% | SW-620 colon 106% | MCF7 breast 99.7% | HCT-116 colon 106% | HCC-2998 colon 99.2% | KM12 colon 106%

Cc1cc2c([nH]1)CSc1cc(S(=O)(=O)c3ccccc3)c(=O)[nH]c1-2
inactive: MDA-MB-435 melanoma 10.6% [100 µM] | SW-620 colon 23.8% [100 µM] | HCC-2998 colon 12.4% [100 µM]
active: T-47D breast 4.92% [100 µM] | BT-549 breast -12.2% [100 µM] | MCF7 breast -0.665% [100 µM] | HCT-116 colon 1.35% [100 µM] | KM12 colon -37.2% [100 µM]
